Measurements taken from the supplement of paper PMC9950053.
Structures can show the parent of a compound that is named as a salt.

What follows are molecules tested on Danio rerio larvae (5 dpf) (assay: habituation (activity change first vs second 5 min of 1-s interval sound, period 17) minus DMSO control (percentage points); higher = larger habituation measure than DMSO larvae). Details: 10 µM; exposure time: 3 h pre-incubation + 3 h imaging.
Method: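 Wild-type 5 dpf zebrafish larvae (n=48 per drug, 96-well plates, 28.5 °C) were exposed to Tocris FDA-approved library compounds at 10 µM (0.1% DMSO) for 3 h before and 3 h during imaging. Images were taken every 6 s during visual and acoustic stimuli, and larvae were tracked with Z-LaP Tracker. Each measure is the treated-group mean minus the DMSO control mean (n=844), in percentage points. This mapping covers compounds with 5-character plate codes.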
For CN(C)CCc1c[nH]c2ccc(C[C@H]3COC(=O)N3)cc12 [Zolmitriptan], the habituation was -0.595. Clc1ccc2nsnc2c1NC1=NCCN1 [Tizanidine hydrochloride] was tested, and the habituation was -2.36. For N#Cc1ccc2[nH]cc(CCCCN3CCN(c4ccc5oc(C(N)=O)cc5c4)CC3)c2c1 [Vilazodone hydrochloride], the habituation was -2.05. In the case of C#CCN[C@@H]1CCc2ccccc21 [Rasagiline mesylate], the habituation is reported as 3.64. O=c1n(CCCN2CCN(c3cccc(Cl)c3)CC2)nc2ccccn12 [Trazodone hydrochloride] gave a habituation of -12.5. For COc1cc2nccc(Oc3ccc(NC(=O)C4(C(=O)Nc5ccc(F)cc5)CC4)cc3)c2cc1OC, the habituation was -4.58. C[C@@H]1C[C@H]2[C@@H]3CCC4=CC(=O)C=C[C@]4(C)[C@@]3(F)[C@@H](O)C[C@]2(C)[C@@]1(O)C(=O)CO [Dexamethasone] showed a habituation of 2.24. CN[C@H]1CC[C@@H](c2ccc(Cl)c(Cl)c2)c2ccccc21 [Sertraline hydrochloride] gave a habituation of -8.76. CCc1nc(N)nc(N)c1-c1ccc(Cl)cc1 [Pyrimethamine] showed a habituation of 3.38. Molecule CC(C)(C(=O)O)c1ccc(C(O)CCCN2CCC(C(O)(c3ccccc3)c3ccccc3)CC2)cc1 (configuration not stated) [Fexofenadine hydrochloride] has a habituation of 3.94. Work on COc1ccccc1OCC(O)CN1CCN(CC(=O)Nc2c(C)cccc2C)CC1 (configuration not stated) [Ranolazine dihydrochloride] yielded a habituation of -2.2. Work on COc1ccccc1Oc1c(NS(=O)(=O)c2ccc(C(C)(C)C)cc2)nc(-c2ncccn2)nc1OCCO [Bosentan] yielded a habituation of 4.58. CNCc1ccc(-c2[nH]c3cc(F)cc4c3c2CCNC4=O)cc1 [Rucaparib camsylate] was tested, and the habituation was 5.03. CC(=O)Oc1cc2c(s1)CCN(C(C(=O)C1CC1)c1ccccc1F)C2 (configuration not stated) [Prasugrel] showed a habituation of 0.528. In the case of O=C1CCc2ccc(OCCCCN3CCN(c4cccc(Cl)c4Cl)CC3)cc2N1 [Aripiprazole], the habituation is reported as -7.85. COCCc1ccc(OCC(O)CNC(C)C)cc1 (configuration not stated) [Metoprolol tartrate] gave a habituation of -3.41. OCc1cc(C(O)CNCCCCCCOCCCCc2ccccc2)ccc1O (configuration not stated) [Salmeterol xinafoate] was tested, and the habituation was -0.659. In the case of Cc1cc2c(s1)Nc1ccccc1N=C2N1CCN(C)CC1 [Olanzapine], the habituation is reported as 0.758. CNC(=O)c1cc(Oc2ccc(NC(=O)Nc3ccc(Cl)c(C(F)(F)F)c3)cc2)ccn1 [Sorafenib] showed a habituation of -9.55. Molecule CCCC1O[C@@H]2C[C@H]3[C@@H]4CCC5=CC(=O)C=C[C@]5(C)[C@H]4[C@@H](O)C[C@]3(C)[C@]2(C(=O)CO)O1 (some centres not stated) [Budesonide] has a habituation of -1.55. CN(C)C(=N)NC(=N)N [Metformin hydrochloride] showed a habituation of 2.17. With OCCN1C[C@H](O)[C@@H](O)[C@H](O)[C@H]1CO [Miglitol] the habituation was -1.71. COc1cc(N)c(Cl)cc1C(=O)NC1CCN(CCCOc2ccc(F)cc2)CC1OC (configuration not stated) [Cisapride] was tested, and the habituation was 4.4. In the case of OC(c1cc(C(F)(F)F)nc2c(C(F)(F)F)cccc12)C1CCCCN1 (configuration not stated) [Mefloquine hydrochloride], the habituation is reported as 3.04. N#C[C@@H]1C[C@@H]2C[C@@H]2N1C(=O)[C@@H](N)C12CC3CC(CC(O)(C3)C1)C2 [Saxagliptin hydrochloride] gave a habituation of 2.76. Molecule COc1cc([C@@H]2c3cc4c(cc3[C@@H](O[C@@H]3O[C@@H]5CO[C@@H](C)O[C@H]5[C@H](O)[C@H]3O)[C@H]3COC(=O)[C@H]23)OCO4)cc(OC)c1O [Etoposide] has a habituation of 1.7. Work on CC(C)COCC(CN(Cc1ccccc1)c1ccccc1)N1CCCC1 (configuration not stated) [Bepridil hydrochloride] yielded a habituation of -5.91. NS(=O)(=O)c1cc2c(cc1Cl)NC(C1CC3C=CC1C3)NS2(=O)=O (configuration not stated) [Cyclothiazide] gave a habituation of 1.92. In the case of C[C@H]1O[C@H](O[C@H]2[C@H](O)[C@@H](O)[C@@H](O[C@H]3[C@H](O)[C@@H](O)C(O)O[C@@H]3CO)O[C@@H]2CO)[C@H](O)[C@@H](O)[C@@H]1N[C@H]1C=C(CO)[C@@H](O)[C@H](O)[C@H]1O (some centres not stated) [Acarbose], the habituation is reported as 1.19. For CC[C@H]1OC(=O)[C@H](C)[C@@H](O[C@H]2C[C@@](C)(OC)[C@@H](O)[C@H](C)O2)[C@H](C)[C@@H](O[C@@H]2O[C@H](C)C[C@H](N(C)C)[C@H]2O)[C@](C)(O)C[C@@H](C)CN(C)[C@H](C)[C@@H](O)[C@]1(C)O [Azithromycin], the habituation was 3.26. Molecule CCCc1nn(C)c2c(=O)[nH]c(-c3cc(S(=O)(=O)N4CCN(C)CC4)ccc3OCC)nc12 [Sildenafil citrate] has a habituation of -2.72. In the case of NC(=O)OCC(COC(N)=O)c1ccccc1 [Felbamate], the habituation is reported as 2.5. Work on O=C(O)C[C@H](O)C[C@H](O)/C=C/c1c(C2CC2)nc2ccccc2c1-c1ccc(F)cc1 [Pitavastatin calcium] yielded a habituation of -5.34. CC(=O)Nc1ccc(O)cc1 [Acetaminophen] was tested, and the habituation was -1.62. Work on CCCCCCCN(CC)CCCC(O)c1ccc(NS(C)(=O)=O)cc1 (configuration not stated) [Ibutilide hemifumarate] yielded a habituation of -0.126. CC(C)OC(=O)C(C)(C)Oc1ccc(C(=O)c2ccc(Cl)cc2)cc1 [Fenofibrate] was tested, and the habituation was -2.39. With CNS(=O)(=O)Cc1ccc2[nH]cc(CCN(C)C)c2c1 [Sumatriptan succinate] the habituation was 2.06.
